Compounds without any hit were thinned out: in the full panel of roughly 83,000, 20% have a hit.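 How to read the values: 0–100, growth inhibition (40 = 60% inhibited); 0, no net growth; -100 to 0, cell death (-40 = 40% of starting cells died; -100 = all dead).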 Values without a mark were called inactive. The source made the active and inactive calls.
Each compound was assayed on COLO 205 colon (assay: NCI-60 one-dose screen, 48 h (100 = growth as untreated, 0 = no growth, -100 = all killed)). Conditions: 10 µM unless noted.
Protocol: Cells are grown in 96 well plates and exposed to the test compound for 48 hours. Compounds are tested at a single concentration, which is 10^-5 M for most compounds. The reported endpoint is percent growth (GI% or GIPRCNT), where numbers from 0 - 100% represent growth inhibition, and numbers from -100% - 0 represent cell death. For example, a value of 40 represents 60% growth inhibition. A value of 0 means no net growth occurred over the course of the experiment. A value of -40 indicates 40% of cells at the beginning of the experiment died by the end of the experiment. A value of -100 means all cells are dead at the end of the experiment.
NCI-60 Human Tumor Cell Lines Screen was performed using the standard one-dose NCI protocol, which is described in more detail at https://dtp.cancer.gov/discovery_development/nci-60/default.htm.
Compounds with GIPRCNT values below 10 were considered active. Activity score was based on GIPRCNT using the following formula: […]
Score is 0 for GIPRCNT values of 100 or above, 50 for GIPRCNT values of 0, and 100 for GIPRCNT values of -100.

Row | Structure (SMILES) | growth
1 | CC(=O)N1N=C(c2ccc(C(F)(F)F)c(F)c2)CC1c1[nH]c(C)c(C(=O)NCC(F)(F)F)c1C (stereo not given) | 112%
2 | COc1c(B(O)O)cccc1-c1nc2c(F)cc3[nH]ncc3c2c2c1CCCC2 | -20.2% (active)
3 | Cn1ccnc1C(=O)/C=C/c1ccc(C(=O)Nc2ccccc2O)cc1 | 56.5%
4 | CCCCn1c(=O)[nH]c(N)c([C@@H]2c3c([nH]c(=O)n(CCCC)c3=O)Oc3ccc4ccccc4c32)c1=O | 59.3%
5 | CC(=O)O[C@@H]1C[C@]2(C(C)C)O[C@@]1(C)[C@@H]1CCC(C)=C1[C@@H]2OC(=O)/C=C/c1ccccc1 | 94.1%
6 | Cn1cc(-c2csc(-c3c[nH]c4ccccc34)n2)c2cnccc21 | -37.3% (active)
7 | C/C(Cc1ccc(Cl)cc1)=C(\c1ccc(O)cc1)c1ccc(Cl)cc1 | 109%
8 | O=C(COc1ccc(-c2nc3cc(Cl)c(Cl)cc3[nH]2)cc1)N=Nc1c(O)[nH]c2ccc(Cl)cc12 | 56.2%
9 | O=C(CSC(=S)n1cnnc1)NC(=O)c1ccccc1 | 119%
10 | CCCCC1=C(P(=O)(O)O)N[C@H](C(=O)O)CS1 | 108%
11 | N#Cc1c(-c2ccccc2)cc(-c2ccc(Nc3nc(Nc4ccc(Cl)cc4)nc(Nc4ccc(Cl)cc4)n3)cc2)nc1N | -25.3% (active)
12 | Clc1ccc(/C=N\N=C\c2ccc(Cl)c(Cl)c2)cc1Cl | 90.8%
13 | CCCCCCCCCc1ccc(OCCOCCOCCOCCOCCOCCOCCOCCOCCO)cc1 | 109%
14 | CN(C)c1ccc(-c2c(C#N)c(N)nn2C(=O)c2ccc(NC(=O)c3ccccn3)cc2)cc1 | 104%
15 | CC(=O)N1N=C(c2ccc(Nc3nc(Nc4ccccc4)nc(Nc4ccccc4)n3)cc2)CC1c1ccccc1 (stereo not given) | 68.5%
16 | COC(CC(F)F)c1cn(S(=O)(=O)c2ccc(C)cc2)c2ccccc12 (stereo not given) | 3.62% (active)
17 | O=S(=O)(Nc1ccc(Cl)c(C(F)(F)F)c1)c1ccc(-c2cnc(C3CC3)o2)cc1 | 2.71% (active)
18 | COc1ccc2c(c1OC)CO[C@@H]2[C@H]1c2c(cc3c(c2OC)OCO3)CCN1S(=O)(=O)c1cn(C)cn1 | 0.532% (active)
19 | C=C1C(=O)O[C@H]2[C@H]1CC/C(COC(=O)c1cc3ccccc3s1)=C\CC[C@@]1(C)O[C@@H]21 | -71.3% (active)
20 | N#Cc1nc(-c2ccccc2)oc1S(=O)(=O)N1CCN(c2ccccc2)CC1 | 122%

Row | Structure (SMILES) | growth
21 | COc1ccc(C(=O)Nc2cccc(-c3cc(=O)c4c(OC)c(OC)c(OC)cc4o3)c2)cc1 | 73.1%
22 | O=c1c2cccc3c(N4CCCC4)ccc(c32)c2nc3ccccc3n12 | 63.6%
23 | Cc1ccc(CNc2ccc3nc(CCC4CCCCC4)[nH]c3c2)cc1 | -30% (active)
24 | CC(C)c1ccc(Cc2cnc(NC(=O)c3cc(Br)cs3)s2)cc1 | 15.4%
25 | O=C(/C=C/c1cn(-c2ccccc2)nc1-c1ccc(Cl)cc1)c1ccc(F)cc1 | 93.4%
26 | CCCCNC(=O)Oc1ccc(/C(=C(/C)Cc2ccc(OC)cc2)c2ccc(OCCN(CC)CC)cc2)cc1 | 46.8%
27 | COc1ccc(/C=N/NC(=O)c2ccc(-n3cc(-c4ccccc4)nn3)cc2)cc1OC | 91.7%
28 | CCCOC(=O)Nc1nc2ccc(SCC(C)C)cc2s1 | 11.6%
29 | CN(/C(N)=N/N=C/c1c2ccccc2cc2ccccc12)C1CCCCC1 | -55.5% (active)
30 | COc1cc2oc(-c3cccc(NC(=O)c4ccccc4)c3)cc(=O)c2c(OC)c1OC | 84.4%
31 | O=C1Nc2ccccc2/C1=C/c1cccn1CCCCn1c2ccccc2c(=O)c2ccccc21 | 69.8%
32 | O=[N+]([O-])c1ccc(O)cc1Br | 108%
33 | CCOC(=O)c1ccc(NC(=O)c2nc(-c3cc(OC)c(OC)c(OC)c3)n(-c3ccc(Cl)cc3)n2)cc1 | 104%
34 | CCCNc1nc2ccccc2c2c1S(=O)(=O)c1ccc(Cl)cc1C2=O | -9.19% (active)
35 | Oc1ccc(Cl)cc1/C=N\NC(=S)N/N=C/c1cc(Cl)ccc1O | 41.5%
36 | Clc1cc(Cl)c(Cl)c(-c2nnc(SCc3ccncc3Br)o2)c1 | 110%
37 | C=CC(=O)N1CCN(c2cccc(Oc3nccc(Nc4nnc(-c5ccc(Br)cc5)s4)n3)c2)CC1 | 63.4%
38 | O=C(Nc1cccc2ccccc12)NC1CC1 | 107%
39 | c1cnc2c(-c3nc4ccc5[nH]ncc5c4c4c3CCCC4)c[nH]c2c1 | 26.7%
40 | COc1ccc(Cc2cnc(NC(=O)c3cc(C)oc3C)s2)cc1 | 42.9%

— PubChem BioAssay (NCI)
